# Assay outcomes as filed in PubChem BioAssay.
# Only some compounds are listed: those with a hit (about 14% of all), similar ones and a draw of the others.
# HCMV inh: inhibitors of human cytomegalovirus | HFF cells, HCMV-luciferase reporter, 72 h; active compounds read low | activity change, negative = inhibition, % at 57.5 µM | 410,000 tested, 4.5% active; in the data active = activity change below about -60%; inconclusive = no clear call, values can overlap the other calls; inactive = above about -39%
#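 Compounds were evaluated in HFFs infected with an HCMV luciferase reporter virus (MOI 1 PFU/cell). Luciferase in lysates collected 72 h post infection served as the replication measure.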
# Lassa entry inh: Lassa virus entry inhibition. AID 540256. 300,000 tested, 1.2% active. Potency, µM (titrated, usually from 37.9 µM), without a hit: at the top dose activity change, negative = inhibition, usual class: inhibitors. Lassa virus pseudotype entry inhibition, cell reporter; calls by dose curve; tested in HEK293 cells; also: potency is read from the fitted curve at half-maximal effect; nearly all actives have a fitted effect of over 50% in size
# Pf growth 48h: inhibits P. falciparum growth in the first generation, 48 h; 310,000 tested, 5.9% active; AID 504832; Potency, µM (top dose mostly 28.7 µM), inactives show at the top dose activity change, negative = inhibition, most hits filed as inhibitors; P. falciparum luciferase growth in erythrocytes, 48 h; also: potency is read from the fitted curve at half-maximal effect
#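 Here the parasites carry a stable luciferase gene and grow inside erythrocytes in Albumax-based RPMI medium with compound for one erythrocytic cycle. Activity is scored as loss of luminescent signal.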
# HCV inhibitor: blocks hepatitis C virus. Huh7.5.1 HCVcc-Cre infection, luciferase reporter, 44 h. 340,000 tested, 3.4% active. Potency, µM (series often up to 41.8 µM), for the others: top-dose activity change, negative = inhibition, most hits filed as inhibitors. AID 651820; also: potency is read from the fitted curve at half-maximal effect
#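 Infectious HCVcc-Cre (~0.5 moi) was added to cells just after compound, with cells seeded 4 h earlier at 1,000 per well. Luciferase activity after 44 h culture reported infection; substrate was incubated 15 min at room temperature before reading.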
# Pf growth 96h: inhibits malaria parasite growth, 96 h. P. falciparum luciferase reporter growth, 96 h. Potency, µM (doses to about 28.7 µM), inactives show top-dose activity change, negative = inhibition, most hits filed as inhibitors. 320,000 tested, 6.9% active; also: potency is read from the fitted curve at half-maximal effect
#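 Parasite growth measured via integrated firefly luciferase reporter in P. falciparum. Infected erythrocytes at 2% hematocrit, 0.05% parasitemia final were treated 96 hours at 37 C under 5% CO2, and luminescence was read.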
# MARV entry inh: inhibitors of Marburg virus binding or cell entry; Marburg virus pseudotyped entry inhibition, cell reporter; 300,000 tested, 1.8% active; Potency, µM (series often up to 37.8 µM), for the others: at the top dose activity change, negative = inhibition, most hits filed as inhibitors; AID 540276; calls by dose curve; tested in HEK293 cells; also: potency is read from the fitted curve at half-maximal effect
# * marks the source's active call; other numbers are inactive results; ? = inconclusive; . = no result given; ! = not confirmed by another sample; [ ] = remark or other dose. Unless noted, calls follow the shape of the dose curve; as a rule, active = well fitted inhibition curve with a large enough effect; inconclusive = small, poorly fitted or top-dose-only effect, or another doubt; inactive = no such curve, though single readings can be large or run the other way. % is scaled to controls: 0 for no effect and ±100 for the full control effect.
SMILES,HCMV inh,Lassa entry inh,Pf growth 48h,HCV inhibitor,Pf growth 96h,MARV entry inh
CCCCCCOC(=O)C(C#N)c1nc2ccccc2nc1N1CCN(CC)CC1 (stereo not drawn),-24,?,?,-17%,?,4.6µM*
O=C1Nc2ccccc2/C1=N\N=C\C1=C(N2CCOCC2)C(=C\c2ccccc2)/CC1,-19,.,?,.,2.9µM*,.
O=C(CN1C(=O)NC2(CCCCCC2)C1=O)NCc1ccc(Cl)cc1,-11,-20%,.,-23%,.,?
Cc1ccc(/C=C/c2nc3ccccc3n2S(=O)(=O)c2ccc(Br)cc2)cc1,-89*,?,.,.,.,.
Cc1cccc(OCC(=O)N(C)CC(=O)Nc2cccc(F)c2)c1C,-11,.,?,-8%,?,.
COc1ccc(Cn2c(CCC(=O)Nc3ccc(CC#N)cc3)nc3cccnc32)cc1,14,-6%,?,1%,3.7µM*,?
CC(C)N(C(=O)CSc1nc2ccccc2n1Cc1ccccc1)C(C)C,?,-22%,?,?,1%,-3%[46.1 µM]
CN(C)CCCNC(=O)c1cccc(-c2cnc3cccnn23)c1,12,.,.,.,.,.
O=C(Cn1ncc2ccsc2c1=O)N1CCN(c2ccc(F)cc2)CC1,-9,-1%[46.1 µM],.,.,.,-22%[46.1 µM]
Cc1ccc(Cn2c(C(=O)NCCCN3CCOCC3)cc3sccc32)cc1,.,2%,12µM*,?,116%,?
CCCCCCCCCCCCCCCCCC(=O)OC(CC(=O)O)C[N+](C)(C)C (stereo not drawn),.,-8%,.,.,.,?
Cc1ccc(-n2c(=O)c3ccc(C(=O)NCc4ccccc4Cl)cc3n(CC(=O)Nc3ccc(C)cc3C)c2=O)cc1,-5,?,.,.,.,?
COCC(=O)N1C[C@H]2CON(C)[C@H]2C[C@H]1c1cccc(-c2cc(Cl)cc(Cl)c2)c1,-8,.,.,.,.,.
Oc1ccc(C[C@H]2CNCCN2CCc2cc(C(F)(F)F)cc(C(F)(F)F)c2)cc1,12,.,9.3µM*,?,?,.
COc1ccc2oc(=O)c(C(=O)Nc3cccc(C(=O)O)c3)cc2c1,107,4%[46.1 µM],.,.,.,2.8µM*
c1ccc(-c2ncc(CSc3nncn3-c3ccccc3)s2)cc1,7,11%,.,-13%,?,-4%[46.1 µM]
COc1ccc(NS(=O)(=O)c2cc(NC(=O)CCNC(C)=O)ccc2N2CCCCC2)cc1,?,.,9.3µM*,?,?,.
CCOC(=O)N1CCN(CC(O)COc2ccccc2C(C)(C)C)CC1 (stereo not drawn),-2,-14%,-3%,26%,18%,?
CCN1C(=O)CC(c2ccc(OC(C)C)cc2)C1=O (stereo not drawn),71,4%,-4%[0.00184 µM],0%,33%,26%
CCN1CCN(CCC(=O)Nc2cccc(OC)c2)CC1,23,?,54%,-8%,?,3%
Cc1ccccc1S(=O)(=O)Cc1ccc(C(=O)NCc2ccccc2Cl)o1,-1,-22%[46.1 µM],.,.,.,7%[46.1 µM]
CC1=C(C(=O)OC(C)C)C(c2cccs2)C(C(=O)OC(C)C)=C(C)N1,-24,?,13µM*,?,?,?
COc1ccc2[nH]cc(C(=O)CN3CCCC(C)C3)c2c1 (stereo not drawn),39,6%,-6%,-20%,22%,13%
Cc1cc2ccccc2nc1SCC(=O)N1CCCC1,-20,0%,16%,1µM*,?,10%
COc1ccc(OC)c(S(=O)(=O)N(C)CC(=O)N2CCN(c3ccc(F)cc3)CC2)c1,48,-16%,-21%,13%,.,-10%
SMILES,HCMV inh,Lassa entry inh,Pf growth 48h,HCV inhibitor,Pf growth 96h,MARV entry inh
COc1cccc(CSc2nc3sc(C)c(C)c3c(=O)n2Cc2ccco2)c1,33,?,-30%,-27%,-24%,15µM*
O=C1NC(c2ccccc2)=C(c2nc3ccccc3s2)C(c2ccccc2)N1 (stereo not drawn),49,9.2µM*,?,?,8.3µM*,-21%
Cc1ccc(-c2nc(SCCOc3ccccc3C)n3[nH]c(=O)cc3n2)cc1,9,-3%[46.1 µM],.,.,.,.
Cc1c(Cl)cccc1-n1c(SCC(=O)NCc2ccccc2)nc2n[nH]c(C)c2c1=N,-61*,-27%[46.1 µM],.,.,.,.
CC(C)OC(=O)[C@@H]1CC[C@H](C)[C@@H](CCC[C@@H]2CC=C[C@H](CC#N)O2)O1,.,.,.,.,.,-26%[14.2 µM]
CCCN(CCC)C(=O)c1oc2ccccc2c1NC(=O)Cc1cccc(OC)c1,-5,.,?,11µM*,16%,.
O=C(COC(=O)/C=C/c1ccc(F)cc1)NCC1CCCO1 (stereo not drawn),-8,.,.,12%,.,.
COc1cccc(NC(=O)CSc2nc3scc(C)c3c(=O)[nH]2)c1,1,.,12%,13%,8%,13%[46.1 µM]
COc1ccc(-c2nn(-c3ccccc3)cc2/C=C2/SC(=S)N(CCC(=O)O)C2=O)c(C)c1,-21,2%[46.1 µM],-2%,19%,5.9µM*,?
COc1ccc(OCCCC(=O)Nc2cc(S(=O)(=O)N3CCCCC3)ccc2OC)cc1,14,.,12µM*,?,9.3µM*,.
CC(C)Cc1cc(C(=O)N2CCCC(C(=O)c3cc(F)ccc3F)C2)no1 (stereo not drawn),-1,.,7%,-20%,4.7µM*,.
Cc1oc(-c2cccc(Cl)c2)nc1CN1CCC(C(=O)NC2CC2)CC1,-39,.,16%,16%,45%,.
Cc1ccc(NN2C(=O)C=C(c3ccccc3)C2=O)cc1,5,?,?,-6%,44%,11µM*
CCOC(=O)c1nc(Nc2ccc(Cl)cc2)c2c(C)noc2n1,5,9%[46.1 µM],.,.,.,.
Cc1cc(C)cc(NC(=O)CSc2n[nH]c(-c3cccnc3)n2)c1,-3,0%[46.1 µM],-2%,7%,5%,11%[46.1 µM]
COc1ccc(Nc2ncnc3ccc(Br)cc23)cc1OC,.,-15%,?,?,34%,?
CC1(C)CC(=O)c2cc(NC(=O)c3ccc(F)cc3)c(=O)oc2C1,-33,?,2%,4%,20%,4%[46.1 µM]
CN(C)CCCNC(=O)C(=O)Nc1ccc2c(c1)N(S(=O)(=O)c1cccs1)CCC2,?,4%[46.1 µM],9.3µM*,8.9µM*,?,?
COc1ccc(CNC(=O)CN(C)Cc2ccc(SC)cc2)cc1,2,?,7%,-10%,6%,-13%[46.1 µM]
O=C(Nc1cccc(S(=O)(=O)N2CCCCC2)c1)c1ccc2c(=O)n3c(nc2c1)CCCCC3,-88*,?,?,6.3µM*,13µM*,3.2µM*
